The text below walks through data of PubChem BioAssay (NCI).

“And” between values parts separate entries of the source, which are not always exact repeats. Equal entries are not always repeated. Compounds without any hit were thinned out: in the full panel of roughly 79,000, 15% have a hit. A number with no mark means an inactive call. The source made the active and inactive calls. No stated cut-off is given here; in the data, active means growth inhibition above about 70%; inactive means the rest.

Assay [1] in a line: NCI Yeast Anticancer Drug Screen. Data for the rad50 strain (AID 155).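 Further: 0% = growth of vehicle-only cultures of the same strain.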 The following applies: S. cerevisiae rad50 strain growth inhibition, active compounds read high; at 50.0 µM unless noted. An outline of the steps:
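Growth of the mutant yeast was measured after compound exposure and referenced to vehicle-treated cultures.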

Assay [2] in a line: NCI Yeast Anticancer Drug Screen. Data for the mec2-1 strain (AID 157). The following applies: S. cerevisiae mec2-1 strain, active compounds read high; at 50.0 µM unless noted. In short, it runs like this: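 Readout is yeast growth inhibition, normalised to vehicle-treated controls, in the mec2-1 strain exposed to compound.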
Assay [3] can be described thus: NCI Yeast Anticancer Drug Screen. Data for the sgs1 mgt1 strain (AID 161).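 Further: 0% = growth of cultures given vehicle only.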 The following applies: S. cerevisiae sgs1 mgt1 strain, active compounds read high; at 50.0 µM unless noted. In short, it runs like this:
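Compounds are added to genetically altered yeast, and growth is compared with cultures given vehicle alone to give percent inhibition.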

Assay [4] is described as follows: NCI Yeast Anticancer Drug Screen. Data for the cln2 rad14 strain (AID 165).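 Further: 0% = growth equal to vehicle treated cultures.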 The following applies: S. cerevisiae cln2 rad14 strain, active compounds read high; at 50.0 µM unless noted. An outline of the steps:
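Relative to vehicle controls, growth inhibition of compound-treated cln2 rad14 yeast was recorded.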

A short description of assay [5]: NCI Yeast Anticancer Drug Screen. Data for the bub3 strain (AID 167). The following applies: S. cerevisiae bub3 mutant strain, active compounds read high; at 50.0 µM unless noted. In short, it runs like this:
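Whole-cell yeast assay. The mutant strain was incubated with compounds, and growth inhibition was determined by comparison with vehicle-treated cells.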

Assay [6] in a line: NCI Yeast Anticancer Drug Screen. Data for the mlh1 rad18 strain (AID 175). The following applies: S. cerevisiae mlh1 rad18 strain growth inhibition, active compounds read high; at 50.0 µM unless noted. An outline of the steps: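 Test agents were incubated with a yeast strain of defined genotype (DNA damage repair defect). Inhibition of growth was derived by comparison with vehicle-exposed cultures.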

On to `Clc1ccc(OCC(COc2ccccc2)Oc2nc(-c3ccccc3)nc(-c3ccccc3)n2)cc1` (stereo unspecified), for which the growth inhibition is -14.2% in assay [1]; 2.25% in assay [2]; 3.1% in assay [3]; -5.8% in assay [4]; -8.6% in assay [5]; -17.1% in assay [6].
On to `Cc1ccc(S(=O)(=O)NN=C2C3C=CC2CC3)cc1`, for which the growth inhibition in assay [1] is 11.8%; in assay [2] it was -2.3%; in assay [3], 2.55%; in assay [4], 6.25%; in assay [5] it was 2.7%; in assay [6], 4.75%.
Regarding `O=C(CCl)Nc1cc2ccccc2oc1=O`, the growth inhibition in assay [1] is 21%; in assay [2], 42.4%; in assay [3], 20.6%; in assay [4] it was 41%; in assay [5], 5.45%; in assay [6] it was -1.85%.
Regarding `CC(=O)N1C(=O)c2cccc([N+](=O)[O-])c2C1=O`, the growth inhibition is -1.6% in assay [1]; -11.9% in assay [2]; -9.55% in assay [3]; 7.15% in assay [4]; -21.7% in assay [5]; 11.4% in assay [6].
`O=C(O)C(=O)Nc1ccccc1`: the growth inhibition in assay [1] was -4.45%; in assay [2], -15.5%; in assay [3], -5.5%; in assay [4], -34.8%; in assay [5], 1.65%; in assay [6], -5.8%.
For the molecule `CCCCOC(=O)NC(=O)c1cc2cc(Cl)ccc2oc1=O`, the growth inhibition in assay [1] is 4.65%; in assay [2] it was 17.9%; in assay [3], 13.9%; in assay [4], 10.7%; in assay [5], 23.1%; in assay [6], 18.8%.
Take `COS(=O)(=O)N(C)c1nc(N(C)C)nc(N(C)C)n1`: the growth inhibition in assay [1] is -2.25%; in assay [2] it was -12.2%; in assay [3], -1.2%; in assay [4] it was 22.9%; in assay [5] it was 3.95%; in assay [6], -0.95%.
For the molecule `CN1C(=O)n2c(nc3ccccc32)C(Cl)(Cl)C1=O`, the growth inhibition in assay [1] is 13.8%; in assay [2], 10.3%; in assay [3], 3.25%; in assay [4], 20.4%; in assay [5], 34.7%; in assay [6], 42%.
`COC(=O)c1ccc(SCCC(=O)CN2C(=O)c3ccccc3C2=O)cc1`: the growth inhibition in assay [1] is 18.9%; in assay [2], 8.5%; in assay [3], 17.1%; in assay [4] it was 23.1%; in assay [5], 4.1%; in assay [6], 27.8%.
Regarding `CCC1CN2CCc3cc(OC)c(OC)cc3C2CC1=O` (stereo unspecified), the growth inhibition in assay [1] is -11.3%; in assay [2], -5.4%; in assay [3] it was -8.65%; in assay [4], -2.65%; in assay [5] it was 1.15%; in assay [6], -22.1%.
With `Cl`, the growth inhibition in assay [1] is -13.4% and -6.25%; in assay [2], -29.2% and 17.5%; in assay [3], -10.4% and 1.8%; in assay [4], -0.9% and 2.2%; in assay [5], -5.15% and -38%; in assay [6] it was -16% and -32.6%.
On to `Cc1cc(N(CCC#N)CCC#N)ccc1/C=N/NC(=O)c1ccccc1`, for which the growth inhibition in assay [1] was 6.1%; in assay [2] it was -2.35%; in assay [3], -10.1%; in assay [4], 6.3%; in assay [5], 5.95%; in assay [6], -47.5%.
In the case of `O=C(NC1c2ccccc2Oc2ccccc21)OCCI`, the growth inhibition is 36.1% in assay [1]; 6.05% in assay [2]; 37.6% in assay [3]; 13.3% in assay [4]; -14% in assay [5]; 19.8% in assay [6].
Take `O=C(O)c1ccc(NCO)cc1`: the growth inhibition in assay [1] was 7.05%; in assay [2] it was 5.15%; in assay [3], -13.2%; in assay [4], 33.7%; in assay [5], 4.3%; in assay [6], 7.85%.
Regarding `CCc1c(CC)c(CC)c(CC)c(CC)c1CC`, the growth inhibition in assay [1] is -42.3%; in assay [2], -14.7%; in assay [3], -36.4%; in assay [4], -39%; in assay [5] it was 1.05%; in assay [6] it was -31.8%.
Consider `CC(N1CCS(=O)(=O)CC1)P(=O)(O)O` (stereo unspecified), for which the growth inhibition is 0.3% in assay [1]; 8.3% in assay [2]; 8.8% in assay [3]; -8.5% in assay [4]; 17.8% in assay [5]; 2.3% in assay [6].
On to `C=CCn1c(=O)c2ccccc2[n+]2c(C)c(C(=O)OCC)sc12`, for which the growth inhibition in assay [1] was -26.9%; in assay [2] it was -16.2%; in assay [3] it was -2.65%; in assay [4], -14.5%; in assay [5], 2.45%; in assay [6], -19.6%.
Take `CC(=C=CC(c1ccccc1)(c1ccccc1)c1ccccc1)CC(c1ccccc1)(c1ccccc1)c1ccccc1`: the growth inhibition in assay [1] is 95% (active); in assay [2] it was 97.8% (active); in assay [3] it was 90.3% (active); in assay [4], 97.1% (active); in assay [5], 98% (active); in assay [6], 94% (active).
Turning to `OCCN1CCN=C1Cc1ccccc1`, the growth inhibition was 4.75% in assay [1]; 11.9% in assay [2]; 8.05% in assay [3]; 14.2% in assay [4]; -2.1% in assay [5]; 29.4% in assay [6].
In the case of `CCSc1nc2n(c(=S)n1)CCN2C`, the growth inhibition in assay [1] was 15.4%; in assay [2] it was -3.5%; in assay [3], 13.8%; in assay [4], 6.5%; in assay [5], 22.6%; in assay [6] it was 18.2%.
For `O=c1oc2ccccc2cc1-c1nc2ccccc2c(=O)[nH]1`, the growth inhibition was 17.8% in assay [1]; 8.1% in assay [2]; -20.9% in assay [3]; 13.7% in assay [4]; -4.9% in assay [5]; -50.9% in assay [6].
